Data as given in article PMC7862700, “An all-to-all approach to the identification of sequence-specific readers for epigenetic DNA modifications on cytosine”.

Columns and labels:
Experiment in all cases: DAPPL (digital affinity profiling via proximity ligation, sequencing); 10 mM Tris-HCl pH 7.5, 50 mM NaCl, 1 mM DTT, 4% glycerol, room temperature, 30 min; GST-TFs on glutathione beads, 16-mer random dsDNA library, 0.1% formaldehyde crosslink after washing; high values mean tight binding
FEV = biological target: T1, FEV (Homo sapiens, UniProt Q99581 1-238); details: protein: recombinant; tags: N-terminal GST; dsDNA, one strand shown
T1 sequence: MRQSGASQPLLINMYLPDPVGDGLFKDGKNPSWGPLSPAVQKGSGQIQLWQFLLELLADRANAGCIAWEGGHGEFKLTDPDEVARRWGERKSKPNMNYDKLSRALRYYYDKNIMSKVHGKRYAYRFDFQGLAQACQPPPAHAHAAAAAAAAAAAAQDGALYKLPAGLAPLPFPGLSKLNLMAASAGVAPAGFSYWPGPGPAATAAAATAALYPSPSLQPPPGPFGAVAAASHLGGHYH
In short: (§1)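 The binding signal reported is, for every hexamer, its read frequency for a factor over its read frequency for the tag-only sample. Reads came from pools of yeast-expressed, GST-fused human transcription factors on glutathione beads, barcoded with DNA and mixed with that sample, which were incubated with 200 nmole of a random double-stranded 16-mer DNA library in Tris/NaCl/DTT/glycerol buffer at room temperature for 30 min. After washing, the pools were crosslinked with 0.1% formaldehyde, proximity-ligated with BsaI/T4 ligase for 1 h at 37 °C, PCR-amplified and sequenced on an Illumina NextSeq500.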

ETV5 = ETV5 (Homo sapiens, UniProt P41161 1-510); details: protein: recombinant; tags: N-terminal GST; dsDNA, one strand shown
Chain of ETV5 (P41161 whole entry): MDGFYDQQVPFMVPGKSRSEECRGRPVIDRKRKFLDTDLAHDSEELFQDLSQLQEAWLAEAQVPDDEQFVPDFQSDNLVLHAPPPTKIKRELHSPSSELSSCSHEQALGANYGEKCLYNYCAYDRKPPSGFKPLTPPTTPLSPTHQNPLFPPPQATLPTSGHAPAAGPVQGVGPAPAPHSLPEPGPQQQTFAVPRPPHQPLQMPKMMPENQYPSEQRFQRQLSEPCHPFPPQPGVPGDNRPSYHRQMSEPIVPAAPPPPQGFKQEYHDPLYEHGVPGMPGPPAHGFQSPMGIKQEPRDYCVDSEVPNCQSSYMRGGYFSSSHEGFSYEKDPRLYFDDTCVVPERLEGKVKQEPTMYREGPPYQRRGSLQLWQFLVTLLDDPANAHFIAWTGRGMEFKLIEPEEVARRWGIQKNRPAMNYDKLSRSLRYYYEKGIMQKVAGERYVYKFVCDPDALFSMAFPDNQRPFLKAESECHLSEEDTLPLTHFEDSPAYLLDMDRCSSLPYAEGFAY
In short: as §1

HSF1 = HSF1 (Homo sapiens, UniProt Q00613 1-529); details: protein: recombinant; tags: N-terminal GST; chain copies: 3; dsDNA, one strand shown
Chain of HSF1 (Q00613 whole entry): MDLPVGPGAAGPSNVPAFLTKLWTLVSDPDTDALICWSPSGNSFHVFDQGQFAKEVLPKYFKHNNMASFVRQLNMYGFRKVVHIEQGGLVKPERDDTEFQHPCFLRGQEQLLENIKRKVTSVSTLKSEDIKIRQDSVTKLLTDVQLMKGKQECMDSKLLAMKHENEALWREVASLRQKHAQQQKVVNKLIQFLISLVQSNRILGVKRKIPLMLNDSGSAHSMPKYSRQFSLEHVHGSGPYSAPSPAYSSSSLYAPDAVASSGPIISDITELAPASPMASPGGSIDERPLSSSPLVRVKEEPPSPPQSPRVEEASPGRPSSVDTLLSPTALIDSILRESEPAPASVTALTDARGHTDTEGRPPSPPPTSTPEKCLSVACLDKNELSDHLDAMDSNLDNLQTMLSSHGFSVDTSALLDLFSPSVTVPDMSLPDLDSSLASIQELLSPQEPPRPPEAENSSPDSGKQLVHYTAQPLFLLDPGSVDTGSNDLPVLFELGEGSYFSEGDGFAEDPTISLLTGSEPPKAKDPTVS
In short: as §1

SPIC = biological target: T2, SPIC (Homo sapiens, UniProt Q8N5J4 1-248); details: protein: recombinant; tags: N-terminal GST; dsDNA, one strand shown
T2 sequence: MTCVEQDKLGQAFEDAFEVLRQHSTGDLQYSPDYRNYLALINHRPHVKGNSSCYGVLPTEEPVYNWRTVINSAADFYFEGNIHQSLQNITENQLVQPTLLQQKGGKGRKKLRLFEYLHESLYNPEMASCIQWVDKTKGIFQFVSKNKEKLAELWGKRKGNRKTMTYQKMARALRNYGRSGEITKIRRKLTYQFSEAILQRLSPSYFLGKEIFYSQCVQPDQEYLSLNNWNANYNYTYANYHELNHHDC
In short: as §1

ELF4 = ELF4 (Homo sapiens, UniProt Q99607 1-663); details: protein: recombinant; tags: N-terminal GST; dsDNA, one strand shown
Chain of ELF4 (Q99607 whole entry): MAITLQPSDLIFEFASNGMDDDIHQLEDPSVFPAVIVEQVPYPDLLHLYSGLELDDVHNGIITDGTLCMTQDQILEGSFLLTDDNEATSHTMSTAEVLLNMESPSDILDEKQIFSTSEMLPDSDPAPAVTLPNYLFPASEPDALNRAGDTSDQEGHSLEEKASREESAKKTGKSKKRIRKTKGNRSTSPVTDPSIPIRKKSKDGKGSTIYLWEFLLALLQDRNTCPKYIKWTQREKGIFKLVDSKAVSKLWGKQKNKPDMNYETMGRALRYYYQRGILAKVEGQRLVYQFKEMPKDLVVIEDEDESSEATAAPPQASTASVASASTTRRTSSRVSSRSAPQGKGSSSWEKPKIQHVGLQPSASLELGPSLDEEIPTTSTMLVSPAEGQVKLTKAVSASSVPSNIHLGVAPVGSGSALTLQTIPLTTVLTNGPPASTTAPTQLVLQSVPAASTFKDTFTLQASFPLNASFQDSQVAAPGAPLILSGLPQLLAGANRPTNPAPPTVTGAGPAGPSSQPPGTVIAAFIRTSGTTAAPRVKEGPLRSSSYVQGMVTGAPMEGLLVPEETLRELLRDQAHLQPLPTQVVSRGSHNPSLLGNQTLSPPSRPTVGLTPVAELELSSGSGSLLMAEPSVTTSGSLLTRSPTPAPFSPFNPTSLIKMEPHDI
In short: as §1

ELK4 = biological target: T3, ELK4 (Homo sapiens, UniProt P28324-2 1-405); details: protein: recombinant; tags: N-terminal GST; dsDNA, one strand shown
T3 sequence: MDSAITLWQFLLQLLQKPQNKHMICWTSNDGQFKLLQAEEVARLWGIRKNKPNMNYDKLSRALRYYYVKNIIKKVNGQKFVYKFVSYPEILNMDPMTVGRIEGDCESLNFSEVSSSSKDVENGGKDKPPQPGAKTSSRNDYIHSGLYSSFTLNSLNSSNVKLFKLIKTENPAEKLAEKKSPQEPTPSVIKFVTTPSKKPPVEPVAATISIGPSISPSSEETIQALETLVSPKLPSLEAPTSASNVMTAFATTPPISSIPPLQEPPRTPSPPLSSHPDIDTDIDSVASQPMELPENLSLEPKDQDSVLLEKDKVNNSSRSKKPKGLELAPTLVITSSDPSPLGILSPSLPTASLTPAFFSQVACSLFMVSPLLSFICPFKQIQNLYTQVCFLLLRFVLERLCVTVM
In short: as §1

ETV2 = biological target: T4, ETV2 (Homo sapiens, UniProt O00321 1-342); details: protein: recombinant; tags: N-terminal GST; dsDNA, one strand shown
T4 sequence: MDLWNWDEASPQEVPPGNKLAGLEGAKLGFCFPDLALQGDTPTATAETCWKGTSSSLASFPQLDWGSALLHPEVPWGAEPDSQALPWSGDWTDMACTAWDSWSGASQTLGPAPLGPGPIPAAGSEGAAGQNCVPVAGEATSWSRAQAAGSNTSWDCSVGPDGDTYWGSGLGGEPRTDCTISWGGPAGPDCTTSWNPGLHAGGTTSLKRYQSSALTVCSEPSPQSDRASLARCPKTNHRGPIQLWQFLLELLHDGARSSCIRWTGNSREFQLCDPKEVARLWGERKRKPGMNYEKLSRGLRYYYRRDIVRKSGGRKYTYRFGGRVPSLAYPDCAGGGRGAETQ
In short: as §1

ETV1 = ETV1 (Homo sapiens, UniProt P50549 1-477); details: protein: recombinant; tags: N-terminal GST; dsDNA, one strand shown
Chain of ETV1 (P50549 whole entry): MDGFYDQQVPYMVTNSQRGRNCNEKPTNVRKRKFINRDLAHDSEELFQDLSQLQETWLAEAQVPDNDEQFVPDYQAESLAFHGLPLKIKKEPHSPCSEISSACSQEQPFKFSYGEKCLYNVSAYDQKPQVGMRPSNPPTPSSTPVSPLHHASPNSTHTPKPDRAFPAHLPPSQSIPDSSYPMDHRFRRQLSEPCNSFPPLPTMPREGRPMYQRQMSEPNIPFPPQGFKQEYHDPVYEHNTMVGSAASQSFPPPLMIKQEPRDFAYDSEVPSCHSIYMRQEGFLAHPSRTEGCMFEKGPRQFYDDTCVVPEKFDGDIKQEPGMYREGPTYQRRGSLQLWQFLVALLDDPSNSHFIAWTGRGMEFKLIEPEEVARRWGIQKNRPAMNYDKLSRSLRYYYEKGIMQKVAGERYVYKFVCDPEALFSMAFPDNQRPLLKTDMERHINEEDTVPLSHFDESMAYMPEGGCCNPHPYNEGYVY
In short: as §1

ERF = biological target: T5, ERF (Homo sapiens, UniProt P50548 1-548); details: protein: recombinant; tags: N-terminal GST; dsDNA, one strand shown
T5 sequence: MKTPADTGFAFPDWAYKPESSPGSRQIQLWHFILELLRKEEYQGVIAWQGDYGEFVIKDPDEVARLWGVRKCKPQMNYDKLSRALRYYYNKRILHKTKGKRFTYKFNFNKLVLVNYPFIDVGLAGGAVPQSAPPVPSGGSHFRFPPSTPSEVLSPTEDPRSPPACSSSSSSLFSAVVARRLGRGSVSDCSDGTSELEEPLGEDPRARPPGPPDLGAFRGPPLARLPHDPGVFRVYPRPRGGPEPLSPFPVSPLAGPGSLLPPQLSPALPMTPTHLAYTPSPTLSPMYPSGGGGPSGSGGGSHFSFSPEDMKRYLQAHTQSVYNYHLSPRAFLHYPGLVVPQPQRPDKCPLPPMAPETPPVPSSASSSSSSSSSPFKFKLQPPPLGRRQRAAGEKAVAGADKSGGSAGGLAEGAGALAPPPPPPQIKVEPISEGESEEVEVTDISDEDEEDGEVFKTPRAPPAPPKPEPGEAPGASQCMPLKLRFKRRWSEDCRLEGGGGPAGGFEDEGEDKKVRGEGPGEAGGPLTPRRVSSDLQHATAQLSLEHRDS
In short: as §1

ETV3L = biological target: T6, ETV3L (Homo sapiens, UniProt Q6ZN32 1-361); details: protein: recombinant; tags: N-terminal GST; dsDNA, one strand shown
T6 sequence: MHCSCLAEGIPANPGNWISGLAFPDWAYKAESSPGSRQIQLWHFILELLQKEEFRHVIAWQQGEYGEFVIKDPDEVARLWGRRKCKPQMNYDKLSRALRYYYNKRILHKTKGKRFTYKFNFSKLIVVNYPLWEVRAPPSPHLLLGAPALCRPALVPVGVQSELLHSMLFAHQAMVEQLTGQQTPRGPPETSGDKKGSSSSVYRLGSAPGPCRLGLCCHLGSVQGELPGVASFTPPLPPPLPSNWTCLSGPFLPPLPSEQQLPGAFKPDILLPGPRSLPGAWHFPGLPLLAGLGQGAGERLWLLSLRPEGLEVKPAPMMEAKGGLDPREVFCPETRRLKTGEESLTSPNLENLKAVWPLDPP
In short: as §1

ETS2 = biological target: T7, ETS2 (Homo sapiens, UniProt P15036 1-469); details: protein: recombinant; tags: N-terminal GST; dsDNA, one strand shown
T7 sequence: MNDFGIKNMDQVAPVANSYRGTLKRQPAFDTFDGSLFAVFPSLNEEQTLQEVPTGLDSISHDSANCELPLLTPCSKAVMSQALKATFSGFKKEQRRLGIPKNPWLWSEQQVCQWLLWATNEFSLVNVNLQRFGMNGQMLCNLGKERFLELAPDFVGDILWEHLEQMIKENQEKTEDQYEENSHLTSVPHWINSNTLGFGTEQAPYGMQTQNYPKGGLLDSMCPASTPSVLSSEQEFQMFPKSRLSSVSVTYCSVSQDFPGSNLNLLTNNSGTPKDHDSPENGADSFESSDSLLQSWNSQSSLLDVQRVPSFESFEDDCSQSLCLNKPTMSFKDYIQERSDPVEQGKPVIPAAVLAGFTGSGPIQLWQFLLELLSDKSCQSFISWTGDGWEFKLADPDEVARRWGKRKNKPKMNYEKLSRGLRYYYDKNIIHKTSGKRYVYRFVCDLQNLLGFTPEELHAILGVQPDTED
In short: as §1

SPDEF = biological target: T8, SPDEF (Homo sapiens, UniProt O95238 1-335); details: protein: recombinant; tags: N-terminal GST; dsDNA, one strand shown
T8 sequence: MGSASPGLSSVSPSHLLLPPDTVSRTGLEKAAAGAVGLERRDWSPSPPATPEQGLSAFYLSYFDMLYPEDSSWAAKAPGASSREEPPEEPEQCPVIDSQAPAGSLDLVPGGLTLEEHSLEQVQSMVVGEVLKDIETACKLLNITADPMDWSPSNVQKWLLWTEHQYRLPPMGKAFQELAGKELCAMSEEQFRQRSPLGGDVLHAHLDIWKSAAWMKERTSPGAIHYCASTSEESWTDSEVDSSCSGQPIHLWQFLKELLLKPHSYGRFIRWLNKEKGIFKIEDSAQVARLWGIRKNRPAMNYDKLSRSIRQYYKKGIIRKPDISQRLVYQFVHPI
In short: as §1

ETV7 = biological target: T9, ETV7 (Homo sapiens, UniProt Q9Y603 1-341); details: protein: recombinant; tags: N-terminal GST; dsDNA, one strand shown
T9 sequence: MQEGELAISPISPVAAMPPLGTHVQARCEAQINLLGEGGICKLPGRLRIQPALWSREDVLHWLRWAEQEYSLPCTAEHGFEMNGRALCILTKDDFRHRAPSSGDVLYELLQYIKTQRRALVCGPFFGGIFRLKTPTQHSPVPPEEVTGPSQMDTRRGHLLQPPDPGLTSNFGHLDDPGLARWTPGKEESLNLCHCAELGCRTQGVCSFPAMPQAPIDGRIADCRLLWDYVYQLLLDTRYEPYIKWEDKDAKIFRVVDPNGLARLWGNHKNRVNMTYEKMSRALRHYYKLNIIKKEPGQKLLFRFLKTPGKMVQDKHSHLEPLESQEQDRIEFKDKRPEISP
In short: as §1

ELF5 = biological target: T10, ELF5 (Homo sapiens, UniProt Q9UKW6-2 1-255); details: protein: recombinant; tags: N-terminal GST; dsDNA, one strand shown
T10 sequence: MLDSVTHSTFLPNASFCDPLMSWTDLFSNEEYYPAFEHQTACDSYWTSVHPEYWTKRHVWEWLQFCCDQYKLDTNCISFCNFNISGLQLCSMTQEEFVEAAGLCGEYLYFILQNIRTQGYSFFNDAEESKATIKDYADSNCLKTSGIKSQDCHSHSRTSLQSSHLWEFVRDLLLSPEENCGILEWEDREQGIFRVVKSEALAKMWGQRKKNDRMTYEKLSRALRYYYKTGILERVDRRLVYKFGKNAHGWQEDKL
In short: as §1

ETV3 = biological target: T11, ETV3 (Homo sapiens, UniProt P41162-2 1-143); details: protein: recombinant; tags: N-terminal GST; dsDNA, one strand shown
T11 sequence: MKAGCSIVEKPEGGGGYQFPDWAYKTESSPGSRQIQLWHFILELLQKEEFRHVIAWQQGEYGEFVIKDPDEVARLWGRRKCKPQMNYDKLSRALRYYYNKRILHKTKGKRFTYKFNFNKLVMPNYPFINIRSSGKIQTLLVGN
In short: as §1

ETV6 = ETV6 (Homo sapiens, UniProt P41212 1-452); details: protein: recombinant; tags: N-terminal GST; dsDNA, one strand shown
Chain of ETV6 (P41212 whole entry): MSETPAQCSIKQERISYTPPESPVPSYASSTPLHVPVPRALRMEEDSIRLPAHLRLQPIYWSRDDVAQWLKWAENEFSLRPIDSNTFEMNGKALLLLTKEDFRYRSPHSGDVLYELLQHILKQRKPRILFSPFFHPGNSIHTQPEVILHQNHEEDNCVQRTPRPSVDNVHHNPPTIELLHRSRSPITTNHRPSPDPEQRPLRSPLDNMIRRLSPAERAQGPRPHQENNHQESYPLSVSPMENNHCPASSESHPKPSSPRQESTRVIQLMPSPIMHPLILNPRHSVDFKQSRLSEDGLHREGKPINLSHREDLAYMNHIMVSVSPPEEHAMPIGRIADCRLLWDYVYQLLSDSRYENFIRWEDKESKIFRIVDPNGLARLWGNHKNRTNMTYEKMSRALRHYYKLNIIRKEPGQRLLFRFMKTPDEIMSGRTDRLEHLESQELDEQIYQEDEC
In short: as §1

CRX = CRX (Homo sapiens, UniProt O43186 1-299); details: protein: recombinant; tags: N-terminal GST; dsDNA, one strand shown
Chain of CRX (O43186 whole entry): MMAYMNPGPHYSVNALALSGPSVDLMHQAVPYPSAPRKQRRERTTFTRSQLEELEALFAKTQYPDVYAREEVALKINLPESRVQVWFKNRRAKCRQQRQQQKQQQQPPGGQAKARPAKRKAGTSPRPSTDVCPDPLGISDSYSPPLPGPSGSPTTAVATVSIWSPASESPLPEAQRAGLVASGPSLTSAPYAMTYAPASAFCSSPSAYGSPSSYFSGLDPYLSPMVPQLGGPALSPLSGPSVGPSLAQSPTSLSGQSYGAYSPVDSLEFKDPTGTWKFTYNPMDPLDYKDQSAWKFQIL
In short: as §1

Sequence	binding signal (FEV)	binding signal (ETV5)	binding signal (HSF1)	binding signal (SPIC)	binding signal (ELF4)	binding signal (ELK4)	binding signal (ETV2)	binding signal (ETV1)	binding signal (ERF)	binding signal (ETV3L)	binding signal (ETS2)	binding signal (SPDEF)	binding signal (ETV7)	binding signal (ELF5)	binding signal (ETV3)	binding signal (ETV6)	binding signal (CRX)
TTCACA	1.17 fold enrichment (6-mer frequency, TF over GST control)	1.16 fold enrichment (6-mer frequency, TF over GST control)	1.04 fold enrichment (6-mer frequency, TF over GST control)	1.08 fold enrichment (6-mer frequency, TF over GST control)	1.17 fold enrichment (6-mer frequency, TF over GST control)	1.28 fold enrichment (6-mer frequency, TF over GST control)	1.28 fold enrichment (6-mer frequency, TF over GST control)	1.25 fold enrichment (6-mer frequency, TF over GST control)	1.26 fold enrichment (6-mer frequency, TF over GST control)	1.21 fold enrichment (6-mer frequency, TF over GST control)	1.23 fold enrichment (6-mer frequency, TF over GST control)	1.25 fold enrichment (6-mer frequency, TF over GST control)	1.29 fold enrichment (6-mer frequency, TF over GST control)	1.12 fold enrichment (6-mer frequency, TF over GST control)	1.13 fold enrichment (6-mer frequency, TF over GST control)	1.13 fold enrichment (6-mer frequency, TF over GST control)	
CTCAGA	1.03 fold enrichment (6-mer frequency, TF over GST control)	1.14 fold enrichment (6-mer frequency, TF over GST control)	1.17 fold enrichment (6-mer frequency, TF over GST control)	1.16 fold enrichment (6-mer frequency, TF over GST control)	1.14 fold enrichment (6-mer frequency, TF over GST control)	1.01 fold enrichment (6-mer frequency, TF over GST control)	1.18 fold enrichment (6-mer frequency, TF over GST control)	1.1 fold enrichment (6-mer frequency, TF over GST control)	1.21 fold enrichment (6-mer frequency, TF over GST control)	1.06 fold enrichment (6-mer frequency, TF over GST control)	1.02 fold enrichment (6-mer frequency, TF over GST control)	1.11 fold enrichment (6-mer frequency, TF over GST control)		1.03 fold enrichment (6-mer frequency, TF over GST control)	1.01 fold enrichment (6-mer frequency, TF over GST control)	1.13 fold enrichment (6-mer frequency, TF over GST control)	1.27 fold enrichment (6-mer frequency, TF over GST control)
